Reference: PubChem BioAssay
Activity calls are given as the source filed them.

How the values were obtained:
[1] = tested on: Human papillomavirus type 1a protein E7 (residues 44-93); test: HPV1a E7 fragment binders on microarrays, primary screen, biochemical, small-molecule microarray, residues 44-93, 635 nm fluorescence (AID 1108); settings: small-molecule microarray binding, fluorescence 635 nm; higher = more signal;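 further: E7 fragment applied at 1 µg/mL in TBST for 1 h at 4 C; score combines spot fluorescence with its signal to noise ratio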
[2] = modulators of HCV replicon luciferase signal, primary screen, HCV replication inhibitor project, Huh7 cells, luciferase reporter (AID 1109); settings: 48 h, higher = more signal;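 further: huh7 hepatoma cells harbouring a luciferase neomycin HCV replicon reporter; luciferase luminescence as measure of HCV replicon replication; test concentration not given here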
[3] = molecular target: Left-right determination factor 2 (Homo sapiens) (UniProt O00292); test: LEFTY2 binders on small-molecule microarrays, primary screen, biochemical, small-molecule microarray, 635 nm fluorescence scan (AID 1110); settings: LEFTY2 binding, higher = more signal
[4] = molecular target: Calmodulin-1 (Homo sapiens) (UniProt P0DP23); test: CALM1 binders on microarrays, EGTA buffer, profiling panel, biochemical, small-molecule microarray, Cy5-labelled CALM1 (AID 1111); settings: Cy5-CALM1 binding fluorescence, higher = more signal;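 further: labelled calmodulin applied in Tris saline Tween buffer holding calcium plus EGTA and DTT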
[5] = molecular target: Calmodulin-1 (Homo sapiens) (UniProt P0DP23); test: calcium-bound CALM1 binders on microarrays, profiling panel, artefact control for SMM control-protein annotation, biochemical, small-molecule microarray, Cy5-labelled CALM1, plus calcium (AID 1112); settings: Cy5-CALM1 binding fluorescence, higher = more signal;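 further: score merges spot fluorescence with signal to noise from triplicate slides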
[6] = small-molecule microarray binders of probe aWnt5a, primary screen, biochemical, biotinylated probe, 635/667 nm fluorescence (AID 1113); settings: higher = more signal;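 further: score merges 667 nm fluorescence intensity with signal-to-noise per printed feature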
[7] = small-molecule microarray binders of probe aShh, primary screen, biochemical, biotinylated probe, 635/667 nm fluorescence (AID 1114); settings: higher = more signal;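 further: probe is biotin-labelled aShh protein from a stem cell growth factor screen; measures binding of labelled protein to compounds printed on the slide; score merges feature fluorescence at 667 nm with signal-to-noise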
[8] = small-molecule microarray binders of probe aNog, primary screen, biochemical, biotinylated probe, 635/667 nm fluorescence (AID 1115); settings: higher = more signal;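 further: probe is biotinylated aNog protein used at 0.15 µg/mL for 1 h at 4 C; z-score combines 667 nm fluorescence of each spot with its signal to noise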
[9] = molecular target: Torsin-1A-interacting protein 1 (Homo sapiens) (UniProt Q5JTV8); test: LAP1 binders from COS7 cell lysate, primary screen, small-molecule microarray, 635/667 nm fluorescence (AID 1116); settings: COS7-hLAP1 lysate binding, 635 nm fluorescence, higher = more signal
[10] = molecular target: Alpha-bungarotoxin (Bungarus multicinctus) (UniProt P60615); test: alpha-bungarotoxin binders on microarray, profiling panel, artefact control for SMM control protein annotation, biochemical, small-molecule microarray, Alexa647 label, 635/667 nm fluorescence (AID 1117); settings: alpha-BTX-A647 binding fluorescence, higher = more signal
Albumin (Bos taurus) = Albumin (Bos taurus) (UniProt P02769); test: bovine serum albumin binders on microarray, profiling panel, artefact control for SMM control protein annotation, biochemical, small-molecule microarray, Alexa647 label, 635/667 nm fluorescence (AID 1118); settings: BSA-A647 binding, fluorescence 635 nm, higher = more signal;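 further: score merges 667 nm emission intensity and signal-to-noise per printed compound spot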
[11] = small-molecule microarray binders of probe aXIP, primary screen, biochemical, NeuroSMM set, 635/667 nm fluorescence (AID 1119); settings: higher = more signal, called active from +8 up or from −8 down;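 further: probe is the protein aXip251-270 applied at 1 µg/mL to compound-printed slides; binding of probe to printed compounds measured as 667 nm fluorescence plus signal to noise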
[12] = small-molecule binders of probe aNOTCH3, primary screen, biochemical, small-molecule microarray, 635/667 nm fluorescence (AID 1120); settings: higher = more signal;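 further: probe is a biotin-tagged antibody raised against NOTCH3 rather than NOTCH3 protein; score merges spot fluorescence near 667 nm with spot signal to noise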
[13] = small-molecule binders of probe aNOTCH2, primary screen, biochemical, small-molecule microarray, 635/667 nm fluorescence (AID 1121); settings: higher = more signal;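 further: score merges feature fluorescence read at 667 nm with its signal to noise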
[14] = molecular target: Carbonic anhydrase 2 (Homo sapiens) (UniProt P00918); test: CAII small-molecule binders, profiling panel, biochemical, small-molecule microarray, Alexa647-labelled CAII (AID 1122); settings: CAII-A647 binding fluorescence, higher = more signal
[15] = COS7 lysate on small-molecule microarray, probe aHis, 635 nm (AID 1123); settings: COS7 cell lysate, fluorescence, higher = more signal;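 further: z-score combines 667nm fluorescence intensity with signal-to-noise per printed compound spot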
[16] = compound binding in COS7 lysate, probe aLAP1, primary screen, cell lysate, small-molecule microarray (AID 1124); settings: probe aLAP1, fluorescence, higher = more signal;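 further: lysate comes from COS7 cells expressing LAP1 and is applied at 0.3 µg/mL; score merges spot fluorescence near 667 nm with signal-to-noise over triplicate slides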
Sam68 (KHDRBS1) = test: Sam68 small-molecule binders, primary screen, biochemical, small-molecule microarray, 635 nm fluorescence (AID 1125); settings: small-molecule microarray binding, higher = more signal;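 further: score merges 667 nm channel intensity with signal to noise over triplicate slides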
[17] = tested on: Chordin-like protein 2 (CHRDL2); test: CHRDL2 small-molecule binders, primary screen, biochemical, small-molecule microarray, 635 nm fluorescence (AID 1126); settings: small-molecule microarray binding, fluorescence 635 nm; higher = more signal;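 further: printed compound slides probed with Chrdl2 protein at 4 µg/mL for 1 h at 4 C; score merges 667 nm emission intensity with signal to noise over three replicate slides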
[18] = molecular target: Concanavalin-A (Canavalia ensiformis) (UniProt P02866); test: ConA small-molecule binders, primary screen, artefact control for SMM control protein annotation, biochemical, small-molecule microarray, Alexa647 label, 635 nm (AID 1127); settings: ConA-A647 binding fluorescence, higher = more signal;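 further: z combines 667 nm emission intensity with signal-to-noise across three replicate slides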
Chain of Concanavalin-A (Canavalia ensiformis) (P02866 whole entry, looked up): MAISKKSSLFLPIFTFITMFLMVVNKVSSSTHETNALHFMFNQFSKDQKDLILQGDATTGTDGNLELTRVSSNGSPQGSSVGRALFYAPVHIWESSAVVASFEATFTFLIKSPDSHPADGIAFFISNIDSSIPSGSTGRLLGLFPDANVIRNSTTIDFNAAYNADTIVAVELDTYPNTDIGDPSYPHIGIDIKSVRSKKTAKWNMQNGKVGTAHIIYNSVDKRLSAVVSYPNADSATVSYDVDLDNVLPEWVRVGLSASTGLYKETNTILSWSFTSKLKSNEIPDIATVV

Chain of Torsin-1A-interacting protein 1 (Homo sapiens) (Q5JTV8 whole entry, looked up): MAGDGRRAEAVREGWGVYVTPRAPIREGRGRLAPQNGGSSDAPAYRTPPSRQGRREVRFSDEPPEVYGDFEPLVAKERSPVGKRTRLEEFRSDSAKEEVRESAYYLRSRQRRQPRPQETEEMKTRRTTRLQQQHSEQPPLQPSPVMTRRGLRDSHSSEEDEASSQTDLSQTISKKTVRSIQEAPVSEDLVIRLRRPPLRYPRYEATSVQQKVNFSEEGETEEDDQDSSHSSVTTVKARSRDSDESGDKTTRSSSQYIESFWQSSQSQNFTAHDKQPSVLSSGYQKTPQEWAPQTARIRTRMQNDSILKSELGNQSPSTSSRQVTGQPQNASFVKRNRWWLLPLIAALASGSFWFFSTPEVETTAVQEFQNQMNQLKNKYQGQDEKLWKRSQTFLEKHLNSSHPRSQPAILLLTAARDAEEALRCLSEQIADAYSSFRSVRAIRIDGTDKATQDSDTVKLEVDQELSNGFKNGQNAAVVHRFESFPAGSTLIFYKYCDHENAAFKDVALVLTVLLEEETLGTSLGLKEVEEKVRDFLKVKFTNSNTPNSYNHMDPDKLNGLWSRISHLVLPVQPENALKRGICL
Chain of Alpha-bungarotoxin (Bungarus multicinctus) (P60615 whole entry, looked up): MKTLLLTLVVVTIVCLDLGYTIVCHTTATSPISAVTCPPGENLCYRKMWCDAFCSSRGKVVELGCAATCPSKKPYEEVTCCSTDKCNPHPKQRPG
Chain of Albumin (Bos taurus) (P02769 whole entry, looked up): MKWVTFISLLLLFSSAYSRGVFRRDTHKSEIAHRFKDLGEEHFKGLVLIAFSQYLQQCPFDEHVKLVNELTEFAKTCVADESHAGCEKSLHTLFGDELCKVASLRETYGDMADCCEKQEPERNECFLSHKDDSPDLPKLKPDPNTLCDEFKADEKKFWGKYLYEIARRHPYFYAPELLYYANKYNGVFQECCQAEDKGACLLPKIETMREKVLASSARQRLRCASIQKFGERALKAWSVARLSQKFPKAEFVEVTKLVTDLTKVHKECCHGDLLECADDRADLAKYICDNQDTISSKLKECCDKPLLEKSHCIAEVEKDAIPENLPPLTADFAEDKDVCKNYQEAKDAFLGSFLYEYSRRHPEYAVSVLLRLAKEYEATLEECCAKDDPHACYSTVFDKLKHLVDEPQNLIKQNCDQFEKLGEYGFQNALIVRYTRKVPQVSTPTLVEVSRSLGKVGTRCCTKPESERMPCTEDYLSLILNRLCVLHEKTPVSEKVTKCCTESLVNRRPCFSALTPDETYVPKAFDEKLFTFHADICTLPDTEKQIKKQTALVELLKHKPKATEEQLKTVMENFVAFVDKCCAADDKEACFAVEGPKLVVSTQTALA
Chain of Left-right determination factor 2 (Homo sapiens) (O00292 whole entry, looked up): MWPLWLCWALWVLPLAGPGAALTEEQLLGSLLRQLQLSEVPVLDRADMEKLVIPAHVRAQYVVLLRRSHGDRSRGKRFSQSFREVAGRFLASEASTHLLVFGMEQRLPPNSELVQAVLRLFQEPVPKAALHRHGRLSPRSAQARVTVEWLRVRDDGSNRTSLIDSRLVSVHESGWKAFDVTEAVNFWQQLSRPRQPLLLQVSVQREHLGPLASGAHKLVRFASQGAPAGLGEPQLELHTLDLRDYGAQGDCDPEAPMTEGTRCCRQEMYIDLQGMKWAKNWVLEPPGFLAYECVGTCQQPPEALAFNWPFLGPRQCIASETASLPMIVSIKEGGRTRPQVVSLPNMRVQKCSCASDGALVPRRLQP

Structure (SMILES) | composite z-score [1] | z-score [2] | composite z-score [3] | composite z-score [4] | composite z-score [5] | composite z-score [6] | composite z-score [7] | composite z-score [8] | composite z-score [9] | composite z-score [10] | composite z-score (Albumin (Bos taurus)) | composite Z-score [11] | composite z-score [12] | composite z-score [13] | composite z-score [14] | composite z-score [15] | composite z-score [16] | composite z-score (Sam68 (KHDRBS1)) | composite z-score [17] | composite z-score [18]
N#Cc1ccc(-c2cccc(=O)o2)cc1 | 0.561 | -0.0585 | 0.0266 | -0.179 | -0.564 | -0.0383 | -0.349 | 0.119 | -0.102 | 0.26 | 0.341 | -0.0662 (inactive) | 0.0426 | -0.0928 | 0.0483 | 0.365 | -0.0816 | 0.808 | 0.252 | 0.411
C=CCN1C(=O)[C@@]2(O[C@@H](CCn3cc([C@H](O)c4ccccc4)nn3)[C@H]([Si](C)(C)c3ccc(OC)cc3)[C@H]2C)c2cc(N3C(=O)c4cccc5cccc3c45)ccc21 | -0.18 | -3.74 | -0.898 | 0.178 | 0.872 | -0.178 | -0.138 | 0.205 | -0.236 | -0.0541 | 0.0345 | -0.212 (inactive) | -0.272 | -0.223 | 0.106 | 0.436 | 0.0703 | -0.233 | -1.02 | 0.341
CN(C)CCCC[C@@H]1NC(=O)[C@@H]2C[C@H](C(=O)NCCCCCN)[C@H](c3cccc(OCCO)c3)N2C1=O | 1.11 | 0.663 | 0.64 | 1.77 | 0.717 | -0.174 | -0.16 | -0.301 | 1.05 | 0.293 | 0.49 | 0.932 (inactive) | 0.423 | -0.14 | 0.727 | 0.482 | 1.27 | 1.33 | 0.495 | 1.21
CCCC=C(CCC)[C@@H](NC(=O)c1ccc(C(F)(F)F)cc1)c1ccc(C(F)(F)F)cc1 | 1.36 | -1.5 | -0.203 | 1.72 | 1.09 | 0.253 | 0.778 | 1.78 | 0.926 | 0.942 | 1.01 | -0.523 (inactive) | 0.326 | 0.105 | 0.205 | 2.94 | -0.0554 | 1.31 | -0.748 | 1.07
O=C(NCC(O)CO)[C@@]1(CCS(=O)(=O)c2ccccc2)N=C(c2ccc(OCCCO)cc2)O[C@H]1c1ccccc1 (stereo not given in full) | 1.47 | 0.0294 | -1.15 | 1.51 | 1.14 | 0.0676 | 0.181 | 0.0574 | 2.55 | 3.32 | 0.905 | 1.06 (inactive) | 0.177 | 0.137 | 0.555 | 3.17 | 1.11 | 1.22 | 0.106 | 0.0968
NC(=O)N1C(=O)C2C(C1=O)C1C=C(CCCO)C2C(c2ccc(CN3CCCC3)cc2)N1Cc1cc2c(cc1Br)OCO2 (stereo not given) | -1.36 | -1.51 | 0.943 | -0.666 | -0.361 | -0.128 | 0.0796 | -0.252 | 0.187 | -0.493 | -0.939 | -0.328 (inactive) | -0.323 | -0.117 | 0.339 | 0.344 | 0.117 | -0.312 | 0.192 | -0.129
